Results published in PubChem BioAssay AID743395 (Broad Institute, 2014).
Screen size: about 1,200 compounds; about 480 (40%) were called active. How the calls were made is not given here. The set was probably picked from earlier hits. The list is a sample of the results. Measured potencies and affinities stand elsewhere.

Assay: viability loss in human hepatoma cells – cell-based, CellTiter-Glo luminescence, cherry-pick, set 2, cytotoxicity control, dose response (AID 743395)
Conditions: HepG2 viability, CellTiter-Glo ATP luminescence, 72 h; series mostly up to 26 µM

Structure (SMILES)	outcome
CSc1ccccc1NC(=O)COC(=O)CCC(=O)c1ccc(F)cc1	inactive
CC(=O)OCCn1c2nc(=O)[nH]c(=O)c-2nc2cc(C)c(C)cc21	inactive
COc1cccc(NC(=O)N(C)C[C@H]2OCc3ccccc3-c3c(n(C)c4ccccc34)C(=O)N([C@H](C)CO)C[C@H]2C)c1	inactive
O=C(c1[nH]ncc1-c1cccc(Br)c1)C1CO1 (configuration not stated)	inactive
CC(C)CCNC(=O)C(=O)Nc1ccc2c(c1)N(S(=O)(=O)c1cccs1)CCC2	inactive
CCOC(=O)C1=CN(Cc2cccc(I)c2)S(=O)(=O)N(C)C1C (configuration not stated)	inactive
CC(C)c1nc2oc3c(NCCO)ncnc3c2c2c1COC(C)(C)C2	inactive
COc1cc(-c2cnc3c(NC=O)cc(-c4cccc(C(F)(F)F)c4)cn23)cc(OC)c1OC	inactive
O=CNc1cc(-c2ccc(C(=O)NC3CC3)cc2)cn2c(-c3ccccc3)cnc12	inactive
COc1ccc(-c2cnc3c(NC=O)cc(-c4ccccc4)cn23)cc1OC	inactive
O=C(COC(=O)Cc1ccsc1)Nc1cccc(F)c1	inactive
COc1cccc2cc(C(=O)NCCN3CCOCC3)c(=O)oc12	inactive
COc1ccccc1OCCNC(=O)CCNC(=O)c1ccccc1OC	inactive
NS(=O)(=O)c1ccc(NC(=O)c2cccc3cc4ccccc4nc23)cc1	inactive
O=C1NC(Cc2ccc(O)cc2)c2nc3ccc(Br)cc3c(=O)n2-c2cc3ccccc3cc21 (configuration not stated)	inactive
COc1ccccc1S(=O)(=O)N1CC[C@@H]2[C@@H](CO)N(C)c3ccc(-c4ccc(F)cc4)cc3[C@@H]21	inactive
COc1ccccc1Cc1c(-c2ccc(Cl)cc2)nc2ccc(Br)cn12	inactive
O=C(O)CCCCCCCCc1cn(Cc2ccc(C(=O)c3ccccc3)cc2)nn1	inactive
CC1CCN(S(=O)(=O)N2CCCC(C(=O)NCc3ccccc3Cl)C2)CC1 (configuration not stated)	inactive
C[C@@](Cc1ccc(O)c(O)c1)(NN)C(=O)O	inactive
COc1ccc(NC(=O)c2cc(C3CC3)on2)c(OC)c1	inactive
Cc1ccc(Nc2nc(CSc3nnc(-c4cccnc4)n3-c3ccccc3F)cs2)cc1	inactive
Cc1cc(C(=O)CCC(=O)NC(C)c2ccc(S(N)(=O)=O)cc2)c(C)s1 (configuration not stated)	inactive

Structure (SMILES)	outcome
Cc1c(Cl)cccc1NC(=O)C1CC(=O)N(C2CCCC2)C1 (configuration not stated)	inactive
COCCNC(=O)C1CCCN(C(=O)c2cc(-c3cccs3)oc2C)CC1 (configuration not stated)	inactive
O=C1NN(c2cccc(Br)c2)C(=O)/C1=C\c1ccc(O)cc1	inactive
O=C1c2cccc3c([N+](=O)[O-])ccc(c23)C(=O)N1Cc1cccnc1	inactive
Cc1ccc(N2C(=O)c3cccc4c([N+](=O)[O-])ccc(c34)C2=O)c2cccnc12	inactive
CCN1C(=O)c2cccc3c(S(=O)(=O)N(C(C)=O)c4ccc(OC(C)=O)cc4)ccc1c23	inactive
CCOc1ccc(NC(=O)c2ccc(NC(=O)CN3C(=O)C(=O)N(CC(C)C)C3=O)cc2)cc1	inactive
CC1C2CCC(C2)C1OC(=O)c1ccccc1C(=O)O (configuration not stated)	inactive
CCCCn1nc(NC(=O)CC)c2cc3cc(OC)ccc3nc21	inactive
O=C1CCC(CCc2nc3ccccc3[nH]2)(c2ccccc2)C(=O)N1 (configuration not stated)	inactive
N#C/C(=C\c1ccccn1)c1nc2ccccc2s1	inactive
O=C(C[C@@H]1C[C@H]2c3cc(NC(=O)CC4CC4)ccc3O[C@H]2[C@H](CO)O1)NCc1cccc(F)c1	inactive
COC(=O)C1(C)CCCC2(C)C3CCC(C(C)C)C(CO)C3C(CO)CC12 (configuration not stated)	inactive
CCSc1nnc(N2C(=O)C(O)=C(C(=O)c3ccco3)C2c2cccc(OC)c2)s1 (configuration not stated)	inactive
Cc1cccc(C)c1OCC(=O)OCC(=O)Nc1ccc(Cl)cn1	inactive
O=C(Nc1ccc(Cl)cn1)c1cccc2ccccc12	inactive
CC(=Nc1ccccc1O)c1sc2ccccc2c1O	inactive
COc1ccc(N=C2C(=O)N3CCCc4cccc2c43)cc1	inactive
CCN(C(=O)CSc1nc2ccccc2c(=O)n1-c1ccccc1F)C1CCS(=O)(=O)C1 (configuration not stated)	inactive
O=C(CN1C(=O)NC2(CCCCCCC2)C1=O)Nc1ccc(Br)cc1	inactive
Nc1ccccc1C(=O)N1O[C@@H]2C=C[C@H]1C2	inactive
CCOC(=O)c1sc2nc(Cc3ccc(Cl)cc3)[nH]c(=S)c2c1C	inactive
CCOC(=O)c1sc(NC(=O)c2c(CC)noc2C)nc1C	inactive

Structure (SMILES)	outcome
CC1CCN(C(=O)c2ccc(S(=O)(=O)N3CCCC3)cc2)CC1	inactive
Cc1noc(C)c1C(=O)NCC1COc2ccccc2O1 (configuration not stated)	inactive
N#CC1c2ccccc2-c2ccccc2N1C(=O)c1ccccc1 (configuration not stated)	inactive
Cc1ccc(NC(=O)CSC2=NN3CCCC(=O)N=C3S2)c(C)c1	inactive
COc1ccc(Cl)cc1NC(=O)CN(C)CC(=O)Nc1cc(OC)c(OC)c(OC)c1	inactive
Fc1ccccc1/C=N/NC(=S)Nc1ccc(Cl)cc1Cl	inactive
COc1cccc(NC(=O)CN2C(=O)NC3(CCCCCC3)C2=O)c1	inactive
CC(=O)Nc1ccc(NC(=O)COc2cccc3c2OC(C)(C)C3)cc1	inactive
CCOC1=C/C(=C/c2c(N)n3nc(S(=O)(=O)CC)sc3nc2=O)C=CC1=O	inactive
Cc1cccc(NC(=O)c2ccccc2NC(=O)C2CCCCC2)c1C	inactive
Fc1ccc(/C=N/NC(=S)Nc2ccc(Cl)cc2Cl)cc1	inactive
COc1ccc(C=NNC(=O)CCCC(=O)NN=Cc2ccc(OC)c(O)c2)cc1O	inactive
COc1cc(/C=C/C(=O)c2ccc3c(c2)OCO3)cc(Cl)c1O	inactive
COc1ccc(/C=N/NC(=O)c2c(C)nc3ccc(Br)cn23)cc1OC	inactive
Cc1cc(NC(=O)CN2C(=O)NC3(CCCCCC3)C2=O)ccc1Br	inactive
Cc1cnc(NC(=O)CCc2ccccc2)s1	inactive
CCC1=Nc2cc(C(=O)NCc3cccnc3)ccc2Sc2ccc(C)cc21	inactive
COc1cc(C(=O)NCC2CCCO2)ccc1OCc1ccc(Cl)cc1 (configuration not stated)	inactive
CCn1c(SC(C)C(=O)NCC2CCCO2)nc2ccccc21 (configuration not stated)	inactive
COc1ccccc1OCC(O)CN1C(=O)NC(C)(C)C1=O (configuration not stated)	inactive
C/C=C/c1ccc([C@H]2[C@@H](CNC(=O)CC)N(C(=O)COC)[C@H]2CO)cc1	inactive
